For 11 molecules, outcome results are on record in PubChem BioAssay AID1053184 (Broad Institute, 2014).

Results with a measured potency or affinity are listed apart. Active and inactive are the calls of the source.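 The calls were made as follows: active = cell killing, with a fitted half-maximal concentration at or below twice the top valid dose tested; inconclusive = flat curve between 30% and 70% signal loss, or poor fit; inactive = effect in the rising direction, plus the rest.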

The assay can be described thus: cytotoxicity in A549 cells, dose response, cytotoxicity control, cell-based, cherry-picked samples (AID 1053184). The note with it: A549 viability, CellTiter-Glo ATP luminescence, 72 h; series mostly up to 26 µM.

As to `CNC[C@@H]1Oc2cc(C#Cc3ccccc3OC)ccc2S(=O)(=O)N([C@H](C)CO)C[C@H]1C`, the molecule was called inactive.
For `COc1ccc2c3c(n(C)c2c1)[C@@H](CO)N(CC1CC1)CC31CN(C(=O)c2ccc3c(c2)OCO3)C1`, the molecule was called inactive.
As for `C[C@H](CO)N1C[C@H](C)[C@@H](CN(C)Cc2ccccc2)Oc2c(NC(=O)Cc3cn(C)c4ccccc34)cccc2C1=O`, the outcome was inactive.
In the case of `COc1cc(CN2C[C@@H]3N[C@H](C2)C3c2ccc(-c3ccc(C#N)cc3)cc2)cc(OC)c1` (stereo partly specified), the result was inactive.
As to `N#Cc1cccc(-c2ccc(C3[C@@H]4CN(C(=O)Nc5ccc(C(F)(F)F)cc5)C[C@H]3N4)cc2)c1` (stereo partly specified), the outcome was inactive.
In the case of `C[C@H]1CNC(=O)[C@@H](Cc2ccc(C(F)(F)F)cc2)CCn2nncc2COC1`, the call was inactive.
Take `C/C=C/c1ccc([C@H]2[C@@H](CO)N3C(=O)CN(Cc4ccc(F)cc4)C[C@@H]23)cc1`: the result was inactive.
To `O=S(=O)(c1ccc(F)cc1)N1C[C@@H]2N[C@H](C1)C2c1ccc(/C=C/c2ccccc2)cc1` (stereo partly specified) belongs “inactive”; to `CO[C@@H](CN(C)Cc1cc(F)ccc1F)[C@@H](C)CN(C(=O)Nc1ccc(C(F)(F)F)cc1)[C@H](C)CO`, “inactive”; to `COc1cccc(-c2cccc(-c3nc(C(=O)Nc4ccc(-c5ccccc5)cc4)cc4c3[C@@H](CCO)N(S(=O)C(C)(C)C)C4)c2)c1` (stereo partly specified), “inactive”.
On to `CN(C)C(=O)c1cccc(-c2ccc(C3[C@@H]4CN(Cc5ccccc5F)C[C@H]3N4)cc2)c1` (stereo partly specified), for which the molecule was classed as inactive.
